Reference: ChEMBL document CHEMBL2218924, “A broad activity screen in support of a chemogenomic map for kinase signalling research and drug discovery” (Biochem J, 2013)

The molecules below were run against G protein-coupled receptor kinase 5 (Homo sapiens) (UniProt P34947). Details: at 1 µM.
G protein-coupled receptor kinase 5 (Homo sapiens), sequence (P34947 whole entry, looked up): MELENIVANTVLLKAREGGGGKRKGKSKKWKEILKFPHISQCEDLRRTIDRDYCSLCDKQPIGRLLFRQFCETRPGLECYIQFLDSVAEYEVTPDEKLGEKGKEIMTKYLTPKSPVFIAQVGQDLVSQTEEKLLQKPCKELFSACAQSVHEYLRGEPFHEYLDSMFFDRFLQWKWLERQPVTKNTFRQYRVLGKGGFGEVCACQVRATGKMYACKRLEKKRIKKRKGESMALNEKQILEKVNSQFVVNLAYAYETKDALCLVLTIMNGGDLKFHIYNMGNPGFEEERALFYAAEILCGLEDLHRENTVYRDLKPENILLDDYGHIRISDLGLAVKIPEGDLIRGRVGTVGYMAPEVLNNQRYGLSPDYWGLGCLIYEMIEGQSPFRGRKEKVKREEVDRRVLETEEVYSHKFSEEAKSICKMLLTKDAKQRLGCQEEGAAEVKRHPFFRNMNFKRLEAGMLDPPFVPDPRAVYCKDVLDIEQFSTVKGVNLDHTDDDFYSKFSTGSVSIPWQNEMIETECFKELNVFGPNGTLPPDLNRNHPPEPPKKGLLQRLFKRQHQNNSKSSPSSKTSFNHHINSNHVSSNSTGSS

Row | SMILES | residual activity
1 | N#C/C(=C(\N)Sc1ccc(N)cc1)c1ccccc1C(F)(F)F | 97%
2 | O=C1c2ccccc2-[n+]2ccc3c([nH]c4ccccc43)c21 | 91%
3 | CCCCc1c(-c2ccc(O)cc2)[nH]c2nccnc12 | 93%
4 | O=c1cc(-c2cccc3c2Sc2ccccc2S3)oc(N2CCOCC2)c1 | 99%
5 | COc1ccc(OC)c2c(=S)c3ccccc3[nH]c12 | 94%
6 | COc1cc2ncnc(Nc3ccc(Oc4ccccc4)cc3)c2cc1OC | 90%
7 | Oc1ccc(Nc2nc(-c3ccc(Cl)cc3)cs2)cc1 | 102%
8 | CN(C)CCCn1cc(C2=C(c3c[nH]c4ccccc34)C(=O)NC2=O)c2ccccc21 | 61%
9 | CC(C)n1cnc2/c(=N/c3cccc(Cl)c3)nc(NCCO)[nH]c21 | 92%
10 | CNc1cc2c(Nc3cccc(Br)c3)ncnc2cn1 | 109%
11 | Nc1cccc(-c2cc3c(Oc4cccc(O)c4)ncnc3[nH]2)c1 | 92%
12 | O=C1NC(=O)c2cc(Nc3ccc(F)cc3)c(Nc3ccc(F)cc3)cc21 | 104%
13 | CO[C@@H]1[C@H](N(C)C(=O)c2ccccc2)C[C@H]2O[C@]1(C)n1c3ccccc3c3c4c(c5c6ccccc6n2c5c31)C(=O)NC4 | 82%
14 | CC(C)[C@H](CO)Nc1nc(Nc2cc(N)cc(Cl)c2)c2ncn(C(C)C)c2n1 | 89%
15 | O=C(O)c1ccc2c3c1cccc3c(=O)n1c3ccccc3nc21 | 95%
16 | COc1cccc(-c2cc(=O)c3ccccc3o2)c1N | 100%
17 | O=C1NC(=O)c2c1c1c3ccccc3[nH]c1c1[nH]c3cc(Br)ccc3c21 | 102%
18 | O=c1cc(N2CCNCC2)oc2c(-c3ccccc3)cccc12 | 81%
